# Calls of active or inactive are those of the source. Unless noted, no rule for the calls is given here.
# Columns and labels:
# [1] = resazurin metabolic signal in HepG2 cells – cell-based, resazurin fluorescence, 24 h, PK04 Diversity Set, profiling panel (AID 1172); conditions: HepG2 viability, higher = more signal
# [2] = budding yeast growth changes without added modifier – OD600, strain BY4716, 24 h, basal condition, primary screen (AID 1173); conditions: S. cerevisiae BY4716 growth, OD600, 24 h; higher = more signal, called active from +8 up or from −8 down
# [3] = viability profiling in MM1S myeloma cells – cell-based, resazurin fluorescence, basal, 24 h, PK04 Diversity Set, profiling panel (AID 1174); conditions: higher = more signal, called active from +8 up or from −8 down;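 also: MM1S multiple myeloma cell line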
# [4] = target: Dihydroorotate dehydrogenase (quinone), mitochondrial (Plasmodium falciparum (isolate 3D7)) (UniProt Q08210); assay: inhibition of P. falciparum DHODH – biochemical, C-terminal His tag, absorbance 600 nm, primary screen (AID 1175); conditions: PfDHODH enzyme, DCIP absorbance 600 nm; higher = more signal, called active from +8 up or from −8 down;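 also: recombinant parasite enzyme with a five histidine tag at its C terminus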
# [5] = inhibition of PAO1 biofilm formation – strain PAO1, LB-PBS medium, absorbance 600 nm, primary screen (AID 1176); conditions: P. aeruginosa PAO1 growth/biofilm, A600, 12 h; higher = more signal
# [6] = growth modulation of vineyard yeast isolate – strain RM11-1a, OD600, basal, 24 h, primary screen (AID 1177);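 also: cultures grown under basal conditions with no added stressor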; conditions: S. cerevisiae RM11-1a growth, OD600, 24 h; higher = more signal, called active from +8 up or from −8 down
# [7] = growth of efflux-deficient E. coli DRC39 – strain DRC39, OD650, 24 h, E. coli filamentation inducers, primary screen (AID 1178);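 also: growth measured as culture turbidity by optical density at 650 nm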; conditions: E. coli DRC39 acrAB, higher = more signal, called active from +8 up or from −8 down
# [8] = growth of efflux-deficient E. coli DRC39 – strain DRC39, OD650, 48 h, E. coli filamentation inducers, primary screen (AID 1179);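 also: screen aims at cell division blockers that make cells filament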; conditions: E. coli DRC39 delta-acrAB growth, higher = more signal, called active from +8 up or from −8 down
# [9] = viability profiling in RPMI8226 myeloma cells – cell-based, resazurin fluorescence, basal, 24 h, PK04 Diversity Set, profiling panel (AID 1180); conditions: higher = more signal;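 also: RPMI8826 multiple myeloma cell line at 5000 cells per well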
# [10] = target: E3 ubiquitin-protein ligase XIAP (Homo sapiens) (UniProt P98170); assay: small molecules binding XIAP protein – biophysical, small-molecule microarray, fluorescence 635 nm, primary screen (AID 1181); conditions: higher = more signal;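 also: score merges 667 nm emission and signal to noise over triplicate slides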
# [11] = system: XIP peptide (Xip251-270) binding; assay: XIP fragment 251-270 binding compounds – biochemical, small-molecule microarray, fluorescence 635/667 nm, 0.1 µg/mL protein, primary screen (AID 1182); conditions: fluorescent protein binding, 635 nm, higher = more signal, called active from +8 up or from −8 down
# [12] = system: XIP peptide (Xip251-270); assay: compounds binding XIP fragment 251-270 – biochemical, small-molecule microarray, fluorescence 635/667 nm, 0.5 µg/mL protein, primary screen (AID 1183); conditions: fluorescence 635 nm, higher = more signal
# [13] = blood-stage malaria parasite viability loss – strain 3D7, DAPI fluorescence, 100 nL, primary screen (AID 1184);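 also: parasites grown inside human red blood cells in medium with human serum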; conditions: P. falciparum 3D7 growth, 3 d, higher = more signal
# [14] = target: Homeobox protein Hox-A13 (Mus musculus) (UniProt Q62424); assay: disruptors of Hoxa13 oligonucleotide interaction – biochemical, fluorescence polarization, labeled oligonucleotide, primary screen (AID 1185); conditions: Hoxa13:DNA binding, 15 min, higher = more signal, called active from +8 up or from −8 down
# [15] = blockers of DNA damage checkpoint Chk1 activation – imaging, HeLa, hydroxyurea, phospho-Chk1 antibody, percent positive cells, primary screen (AID 1186); conditions: hydroxyurea-induced phospho-Chk1 immunofluorescence imaging, higher = more signal
# [16] = blockers of DNA damage checkpoint Chk1 activation – imaging, HeLa, hydroxyurea, phospho-Chk1 nuclear intensity, primary screen (AID 1187); conditions: hydroxyurea-induced phospho-Chk1 immunofluorescence imaging, higher = more signal
# Chain of E3 ubiquitin-protein ligase XIAP (Homo sapiens) (P98170 whole entry, looked up, the tested form may be a part): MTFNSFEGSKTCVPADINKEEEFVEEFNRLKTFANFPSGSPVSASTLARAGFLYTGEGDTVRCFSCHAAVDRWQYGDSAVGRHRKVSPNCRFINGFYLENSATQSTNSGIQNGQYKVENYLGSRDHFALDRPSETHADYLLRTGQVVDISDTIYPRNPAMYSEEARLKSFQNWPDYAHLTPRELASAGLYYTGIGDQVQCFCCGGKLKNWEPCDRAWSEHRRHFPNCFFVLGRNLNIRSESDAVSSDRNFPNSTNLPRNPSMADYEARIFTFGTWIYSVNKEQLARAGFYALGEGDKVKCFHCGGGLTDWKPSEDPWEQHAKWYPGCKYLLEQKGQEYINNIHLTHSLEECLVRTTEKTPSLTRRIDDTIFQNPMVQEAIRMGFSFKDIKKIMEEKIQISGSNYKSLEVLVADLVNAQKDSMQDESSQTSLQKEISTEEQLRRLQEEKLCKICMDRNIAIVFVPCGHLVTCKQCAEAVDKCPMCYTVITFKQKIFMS
# Chain of Homeobox protein Hox-A13 (Mus musculus) (Q62424 whole entry, looked up): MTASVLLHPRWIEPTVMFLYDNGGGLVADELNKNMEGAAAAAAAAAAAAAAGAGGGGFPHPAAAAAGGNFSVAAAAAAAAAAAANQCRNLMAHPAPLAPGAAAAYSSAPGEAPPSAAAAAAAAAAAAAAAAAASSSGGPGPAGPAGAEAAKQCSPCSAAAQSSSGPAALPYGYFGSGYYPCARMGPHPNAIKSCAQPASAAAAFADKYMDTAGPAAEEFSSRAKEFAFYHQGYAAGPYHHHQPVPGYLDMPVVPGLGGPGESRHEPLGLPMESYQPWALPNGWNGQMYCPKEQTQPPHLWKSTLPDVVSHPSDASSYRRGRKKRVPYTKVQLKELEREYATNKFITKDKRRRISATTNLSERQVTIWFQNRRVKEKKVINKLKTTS
# Chain of Dihydroorotate dehydrogenase (quinone), mitochondrial (Plasmodium falciparum (isolate 3D7)) (Q08210 whole entry, looked up): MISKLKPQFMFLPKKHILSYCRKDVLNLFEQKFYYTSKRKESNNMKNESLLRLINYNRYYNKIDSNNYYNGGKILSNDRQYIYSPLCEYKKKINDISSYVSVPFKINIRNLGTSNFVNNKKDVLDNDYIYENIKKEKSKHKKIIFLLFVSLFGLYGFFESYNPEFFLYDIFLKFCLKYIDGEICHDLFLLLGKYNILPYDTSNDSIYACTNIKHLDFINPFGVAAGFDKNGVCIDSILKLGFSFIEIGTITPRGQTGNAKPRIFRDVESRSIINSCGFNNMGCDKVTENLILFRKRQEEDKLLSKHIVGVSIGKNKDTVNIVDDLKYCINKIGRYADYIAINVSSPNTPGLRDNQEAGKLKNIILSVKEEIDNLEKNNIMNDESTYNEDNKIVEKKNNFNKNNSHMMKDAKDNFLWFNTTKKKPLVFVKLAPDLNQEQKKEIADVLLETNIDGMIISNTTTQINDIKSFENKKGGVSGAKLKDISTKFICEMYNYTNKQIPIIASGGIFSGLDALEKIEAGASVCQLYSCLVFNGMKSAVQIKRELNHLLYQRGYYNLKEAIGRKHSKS
SMILES,z-score [1],z-score [2],z-score [3],composite z-score [4],z-score [5],z-score [6],z-score [7],z-score [8],z-score [9],composite z-score [10],composite z-score [11],composite z-score [12],z-score [13],z-score [14],z-score [15],z-score [16]
C=CCN1C(=O)[C@@]2(O[C@@H](CCO)[C@H]([Si](C)(C)c3ccc(OC)cc3)[C@H]2C)c2cc(NC(C)=O)ccc21,-0.865,-1.47 (inactive),-1.6 (inactive),-1.13 (inactive),-0.188 (inactive),1.48 (inactive),0.166 (inactive),0.121 (inactive),-1.43,0.436,0.149 (inactive),0.258,-2.74,-6.52 (inactive),-0.0604 (inactive),0.348 (inactive)
C=CC[C@@]1(C(=O)OC)N=C(c2ccc(OCCCO)cc2)O[C@@H]1c1ccccc1CN=[N+]=[N-],1.09,-12.3 (active),-1.72 (inactive),-0.509 (inactive),-0.347 (inactive),-0.712 (inactive),0.419 (inactive),0.967 (inactive),-0.494,-0.0868,2.46 (inactive),0.611,-2.39,-3.73 (inactive),-1.07 (inactive),-1.45 (inactive)
O=C1O[C@@H](c2ccccc2)[C@@H](c2ccccc2)N2[C@@H](c3ccc(O)cc3)[C@]3(C(=O)Nc4ccccc43)[C@@H](C(=O)NC[C@H](O)c3ccccc3)[C@H]12,1.42,-0.882 (inactive),0.616 (inactive),0.609 (inactive),-0.489 (inactive),0.0813 (inactive),0.389 (inactive),-0.163 (inactive),-0.273,0.272,0.737 (inactive),0.232,1.15,-5.08 (inactive),-0.0877 (inactive),-0.173 (inactive)
CCCC[C@@H]1C[C@H]1[C@@H](NC(=O)c1ccccc1)c1ccc(-c2ccccc2)cc1,-2.26,-0.552 (inactive),-2.24 (inactive),-0.297 (inactive),0.122 (inactive),0.219 (inactive),-0.499 (inactive),-0.293 (inactive),-3.64,1.14,0.397 (inactive),-0.0572,-0.0371,-3.63 (inactive),-0.0528 (inactive),0.215 (inactive)
CC(C)NC(=O)[C@@]1(c2ccc([N+](=O)[O-])cc2)CC(=O)N(C(C)C)[C@@H]1c1ccc(CO)cc1,-0.864,0.347 (inactive),-0.972 (inactive),-1.53 (inactive),1.13 (inactive),-1.58 (inactive),0.423 (inactive),1.17 (inactive),-0.792,-0.369,0.508 (inactive),0.316,0.468,-2 (inactive),-0.403 (inactive),-0.102 (inactive)
NC(=O)NCC#Cc1ccc2c(c1)[C@]1(C(=O)N2)[C@H](c2ccc(O)cc2)N2[C@H](c3ccccc3)[C@H](c3ccccc3)OC(=O)[C@H]2[C@@H]1C(=O)N1CCN(c2ncccn2)CC1,-0.271,0.244 (inactive),0.965 (inactive),-0.154 (inactive),1.18 (inactive),0.517 (inactive),0.247 (inactive),0.0093 (inactive),1.24,-0.0004,0.17 (inactive),0.466,-0.136,-1.61 (inactive),0.477 (inactive),1.04 (inactive)
CO[C@H]1O[C@H](CO)[C@@H](OC(=O)Nc2cccc(F)c2)[C@H](OC(=O)Nc2ccccc2-c2ccccc2)[C@@H]1OC(=O)Nc1ccccc1-c1ccccc1,-1.71,0.664 (inactive),-2.52 (inactive),-0.59 (inactive),1.39 (inactive),2.42 (inactive),-0.798 (inactive),0.689 (inactive),-1.78,0.117,1.37 (inactive),0.805,-2.53,-1.83 (inactive),-0.164 (inactive),0.217 (inactive)
COc1ccc([Si](C)(C)[C@@H]2[C@@H](CCn3cc([C@H](O)c4ccccc4)nn3)O[C@]3(C(=O)N(C)c4ccccc43)[C@H]2C)cc1,-1.46,-0.397 (inactive),-2.34 (inactive),0.283 (inactive),0.119 (inactive),1.04 (inactive),-0.834 (inactive),-1.33 (inactive),-1.81,-0.0272,-0.558 (inactive),0.679,-1.13,-6.22 (inactive),0.131 (inactive),-0.858 (inactive)
CCCCCCCCCCC(O)C1C=CC2C(=O)N(c3ccccc3)C(=O)C2N1Nc1ccc([N+](=O)[O-])cc1 (stereo not drawn),-0.573,0.673 (inactive),-0.0843 (inactive),-0.838 (inactive),0.285 (inactive),0.0401 (inactive),-0.552 (inactive),0.0458 (inactive),-1.11,-0.126,0.812 (inactive),0.801,-0.338,-2.71 (inactive),0.346 (inactive),-0.444 (inactive)
CC(C)(C)OC(=O)CC[C@]1(C(=O)NCC(O)CO)N=C(c2ccc(OCCCO)cc2)O[C@H]1c1ccccc1CN=[N+]=[N-] (stereo partly drawn),-0.206,-0.694 (inactive),-0.918 (inactive),-0.59 (inactive),1.65 (inactive),-0.591 (inactive),-0.185 (inactive),-0.659 (inactive),-0.483,0.049,3.09 (inactive),0.878,-0.121,-5.33 (inactive),-0.029 (inactive),0.402 (inactive)
[N-]=[N+]=NCc1ccccc1[C@H]1OC(c2ccc(OCCCO)cc2)=N[C@@]1(Cc1ccccc1)C(=O)O,1.31,-3.06 (inactive),-0.967 (inactive),-0.055 (inactive),-0.0862 (inactive),0.816 (inactive),-1.13 (inactive),-0.835 (inactive),0.273,-0.205,0.419 (inactive),0.652,0.45,-5.05 (inactive),-0.594 (inactive),-1.1 (inactive)
O=S(=O)(NCCCO)c1ccc(Br)cc1,0.304,-0.476 (inactive),0.261 (inactive),-1.62 (inactive),-0.236 (inactive),-0.482 (inactive),1.68 (inactive),2.3 (inactive),0.461,0.0441,-0.2 (inactive),0.0425,0.327,0.533 (inactive),-0.868 (inactive),-0.953 (inactive)
CC(c1ccccc1)C(O)C1C=CC2C(=O)N(Cc3ccccc3)C(=O)C2N1n1cnnc1 (stereo not drawn),-0.69,-6.59 (inactive),-0.652 (inactive),0.381 (inactive),0.492 (inactive),0.263 (inactive),-0.491 (inactive),-2.39 (inactive),-0.161,0.456,-0.429 (inactive),0.908,-0.864,-1.93 (inactive),0.106 (inactive),-0.634 (inactive)
COC(=O)[C@@]1(Cc2ccc(OC)cc2)[C@H]2c3cc(C(=O)N4CCCC4)n(C[C@H](O)CO)c3C[C@H]2CN1C(=O)c1ccccc1,-0.0006,1.92 (inactive),-0.579 (inactive),-0.475 (inactive),-0.306 (inactive),1.04 (inactive),0.305 (inactive),0.644 (inactive),-0.595,-0.0251,0.883 (inactive),-0.197,-1.17,-5.13 (inactive),0.0578 (inactive),-0.0868 (inactive)
C=C[C@H](C)[C@H](O)c1ccc(OCCO)cc1,0.847,-1.4 (inactive),0.867 (inactive),0.257 (inactive),0.261 (inactive),0.349 (inactive),0.74 (inactive),0.715 (inactive),-1.9,-0.115,-0.199 (inactive),-0.143,-0.996,-0.499 (inactive),-0.82 (inactive),-0.216 (inactive)
COc1cc2c(cc1O)C(c1ccc(CN3CCCC3)cc1)N(Cc1sc3ccccc3c1Cl)CC2 (stereo not drawn),-0.307,-1.82 (inactive),-0.527 (inactive),-2.82 (inactive),0.0619 (inactive),0.953 (inactive),1.23 (inactive),0.25 (inactive),-1.05,0.0815,0.656 (inactive),0.879,-1.58,-5.24 (inactive),0.356 (inactive),0.653 (inactive)
[N-]=[N+]=NCc1ccccc1[C@H]1OC(c2ccc(OCCCO)cc2)=N[C@@]1(Cc1ccccc1)C(=O)NCC(O)CO (stereo partly drawn),1.59,-0.366 (inactive),-0.327 (inactive),-0.313 (inactive),2.25 (inactive),-0.405 (inactive),-0.329 (inactive),-0.279 (inactive),-0.435,0.459,0.701 (inactive),0.306,-2.48,-3.47 (inactive),0.105 (inactive),0.231 (inactive)
CCCCN1CC=CC23O[C@@H]4/C=C\CCCOC(=O)C4[C@H]2C(=O)N(C(C)CO)[C@@H]3C1=O (stereo partly drawn),-0.901,-0.138 (inactive),0.196 (inactive),-0.415 (inactive),-0.857 (inactive),0.429 (inactive),0.742 (inactive),0.738 (inactive),0.442,-0.157,0.502 (inactive),-0.269,0.494,-4.24 (inactive),0.166 (inactive),0.711 (inactive)
